Test results: PubChem BioAssay (NCATS)
Records with an inconclusive call do not appear. Entries that show only a call come without a potency. Calls of active or inactive are those of the source. The call rests on the fitted dose curve; in most records, active means well fitted curve in the direction sought with a large enough effect; inconclusive means small, poorly fitted or top-dose-only effect, or another doubt; inactive means no such curve, though single readings can be large; an effect the other way counts as inactive or inconclusive.

Experiments:
[1] = target: Aldehyde dehydrogenase, mitochondrial (Homo sapiens) (UniProt P05091); assay: qHTS for Inhibitors of the Aldehyde Dehydrogenase Family (ALDH2) Primary screen (AID 2061308); further: nearly all actives have a fitted effect of over 55% in size
[2] = target: Retinaldehyde dehydrogenase 3 (Homo sapiens) (UniProt P47895); assay: qHTS for Inhibitors of the Aldehyde Dehydrogenase Family (ALDH1A3) Primary screen (AID 2061315)

SMILES | Potency [1] | Potency [2]
C=C(C)C(=O)O[C@H]1[C@H]2C(=C)C(=O)O[C@@H]2C[C@@H](C)[C@@H]2O[C@@H]2C(=O)[C@](C)(O)[C@@H]1OC(C)=O | inactive | inactive
Fc1ccc(-c2nc(-c3ccncc3)nc3ccccc23)cc1F | inactive | inactive
COc1cc(O)c(C(CC(=O)N2CCCC(C#N)C2)c2ccc3c(c2)OCO3)c(OC)c1 (stereo not given) | inactive | inactive
Cc1cc(N[S+](=O)([O-])c2cc3c(cc2Cl)CCC(=O)N3)ccc1Br | inactive | inactive
Cn1c(=O)c2c(nc(CN3CCN(C(=O)C4CC4)CC3)n2Cc2ccccc2Cl)n(C)c1=O | inactive | inactive
N#Cc1nc(Nc2ccc(-c3ccccc3)cc2)nc(NC2CCCC2)n1 | inactive | inactive
CC(=O)Nc1cccc([S+](=O)([O-])N2CCCN([S+](=O)([O-])c3cccc(NC(C)=O)c3)CC2)c1 | inactive | inactive
CCOc1ccc(CCNC(=O)c2ccnn2Cc2cccc(C)c2)cc1OCC | inactive | inactive
FC(F)(F)c1ccc(-c2nc(NCc3ccc(-c4cccnc4)cc3)c3ccccc3n2)cc1 | inactive | inactive
O=C([C@H](Cc1ccc(O[S+](=O)([O-])c2cccc3cnccc23)cc1)N[S+](=O)([O-])c1cccc2cnccc12)N1CCN(Cc2ccccc2)CC1 | inactive | inactive
CC(=O)O[C@@](C)(C(=O)/C=C/C(C)(C)O)[C@H]1[C@H](O)C[C@@]2(C)[C@@H]3CC=C4[C@@H](C=C(O)C(=O)C4(C)C)[C@]3(C)C(=O)C[C@]12C | inactive | inactive
Cc1ccc(-c2ccc(CNc3nc(-c4ccccc4C(C)C)ncc3F)cc2)cn1 | inactive | inactive
O=C1NS(=O)(=O)c2cscc21 | inactive | inactive
O=C(Nc1ccc(-n2ccnc2)c(F)c1)Nc1nnc(-c2ccncc2)s1 | inactive | inactive
C=C[C@@]12COC(=O)C(=C)C1[C@@H](O)[C@H](C(=C)C(=O)OC)[C@@H](OC(=O)C(=C)CO)C2 (stereo not given in full) | inactive | inactive
Cc1ccc(S(=O)(=O)Nc2cnccc2C(=O)Nc2nc(-c3cc4ccccc4o3)cs2)cc1 | inactive | inactive
CC(C)COc1ccc(-c2ccc(=O)n(CC(=O)NCCc3ccccc3)n2)cc1 | inactive | inactive
CC(=O)N1c2ccc(S(=O)(=O)Nc3ccc(C)c(C)c3)cc2CC1C (stereo not given) | inactive | inactive
Cc1ccc(-n2cnc3cc(C(=O)N4CCCCC4)ccc32)cc1 | inactive | inactive
CC(C)(C)OC(=O)NCC(=O)NNC(=O)c1cc2ccccc2[nH]1 | inactive | inactive
Cc1cc(C)n2ncc(C(=O)NC3CCC(C(C)(C)C)CC3)c2n1 (stereo not given) | inactive | inactive
O=C(Cc1nnc(-c2cc3ccccc3[nH]2)s1)Nc1cc(C(F)(F)F)ccc1Cl | inactive | inactive
O=[S+]([O-])(Nc1ccccc1)c1ccc(NCc2cccc(C(F)(F)F)c2Cl)cc1 | inactive | inactive
C=C1C(O)C(O)C2(CC3C(C)=CCC4C(C)(CO)CCCC34C)OC2C1O (stereo not given) | inactive | inactive
COc1cc2ncnc(N(C)Cc3cccs3)c2cc1-c1ccc2c(c1)OCO2 | inactive | inactive
CN(C)[S+](=O)([O-])c1ccc(-c2ccc(=O)n(CC(=O)NCCc3ccccc3)n2)cc1 | inactive | inactive
Cc1cc(C)n2ncc(C(=O)Nc3cc(Cl)cc(Cl)c3)c2n1 | inactive | inactive

SMILES | Potency [1] | Potency [2]
O=S(=O)(NC[C@@H]1CCC[C@H](CNS(=O)(=O)c2c(F)cccc2F)C1)c1ccc2c(c1)OCCO2 | inactive | inactive
CCCn1c(-c2ccc(F)cc2)nc2c(NCCN3CCCCC3)nc(C)nc21 | inactive | inactive
Cc1cc2c(s1)c1cnn(Cc3c(F)cc(F)cc3F)c(=O)c1n2C | inactive | inactive
CC1(C(=O)O)CCCC2(C)C3CCC4CC3(CCC12)CC4(O)CO (stereo not given) | inactive | inactive
C=C1C(=O)OC2C1CCC1(C)C(O)CC=C(C)C21 (stereo not given) | inactive | inactive
O=C(Nc1nc(-c2ccccc2)cs1)c1ccccc1-n1cnnn1 | inactive | inactive
O=C(O)c1ccc(CSc2nnc(-c3cccc([S+](=O)([O-])NC4CCCC4)c3)n2-c2ccccc2)cc1 | inactive | inactive
COc1ccc(S(=O)(=O)N2CCN(C(=O)C3COc4ccccc4O3)CC2)cc1 (stereo not given) | inactive | inactive
CCOc1ccc(CCNC(=O)c2cc3sccc3n2Cc2ccccc2)c(F)c1OCC | inactive | inactive
CC(C)=CCC[C@](C)(O[C@@H]1O[C@H](CO[C@@H]2O[C@@H](CO)[C@H](O)[C@H]2O)[C@@H](O)[C@H](O)[C@H]1O)[C@H]1CC[C@]2(C)[C@@H]1[C@H](O)C[C@@H]1[C@@]3(C)CC[C@H](O[C@@H]4O[C@H](CO)[C@@H](O)[C@H](O)[C@H]4O[C@@H]4O[C@H](CO)[C@@H](O)[C@H](O)[C@H]4O)C(C)(C)[C@@H]3CC[C@]12C | inactive | inactive
Cc1noc(C)c1-c1ccc2ncnc(NCc3ccccc3C(F)(F)F)c2c1 | inactive | inactive
Cc1cccc(CNc2ncnc3ccc(-c4ccc5c(c4)OCO5)cc23)c1 | inactive | inactive
Cc1cccc(CNc2ncnc3ccc(-c4ccc5c(c4)OCCO5)cc23)c1 | inactive | inactive
Cc1cnc(-c2ccccc2C(C)C)nc1NCc1ccc(-c2cccnc2)cc1 | inactive | inactive
S=P(c1ccccc1)(c1ccccc1)c1nc(CCCc2ccccc2)n2ccccc12 | inactive | inactive
O=C(Nc1ccc(-c2nc3ccccc3[nH]2)cc1)Nc1ccc2c(c1)OCCO2 | inactive | inactive
COc1c/c(=C2\C=c3ccccc3=N2)[nH]/c1=C\c1[nH]c(C)cc1C | inactive | inactive
COc1ccc(C(=O)OCC#CCSc2nnc(-c3cccc4ccccc34)o2)cc1 | inactive | inactive
COc1ccnc(NC(=S)N2CCN(c3ncc(C(F)(F)F)cc3Cl)CC2)c1 | inactive | inactive
CC(NCc1ccc2c(c1)nc(NC(=O)c1ccc(-c3cn[nH]c3)s1)n2CC(C)(C)O)C(C)(C)C (stereo not given) | inactive | inactive
N#Cc1ccc(-c2csc(N3CCC(C(N)=O)CC3)n2)cc1 | inactive | inactive
COc1ccc(-c2nnc3n2N=C(c2cc(OC)ccc2OC)CS3)c(OC)c1 | inactive | inactive
O=C(Nc1ccc(-c2nc3ccccc3[nH]2)cc1)c1ccc2n[nH]nc2c1 | inactive | inactive
Cn1nnnc1Sc1ncnc2scc(-c3ccc(Br)cc3)c12 | inactive | inactive
Cn1nnnc1Sc1ncnc2scc(-c3cc4ccccc4o3)c12 | inactive | inactive
COc1cccc(CN(C)c2ccc([S+](=O)([O-])Nc3nccs3)cc2)c1O | inactive | inactive
O=C(Nc1nc(-c2ccccc2)cs1)c1cccc(NS(=O)(=O)c2nccs2)c1 | inactive | inactive

SMILES | Potency [1] | Potency [2]
Cc1ccc(OCCn2c(CCNC(=O)c3ccccc3F)nc3ccccc32)cc1 | inactive | inactive
N#Cc1nc(Nc2cc(F)cc(F)c2)nc(Nc2cc(F)cc(F)c2)n1 | inactive | inactive
Cc1cn([C@H]2C[C@H](N[S+](=O)([O-])Cc3cc(Cl)cc(Cl)c3)[C@@H](CO)O2)c(=O)[nH]c1=O | inactive | inactive
Fc1cc(F)cc(Nc2nc(NC3CCCC3)nc(C3CO3)n2)c1 (stereo not given) | inactive | inactive
COc1ccc(-n2ncc3c2CCCC3NC(=O)c2ccc3ncccc3c2)cc1 (stereo not given) | inactive | inactive
N[C@@H](Cc1ccc(O[S+](=O)([O-])c2cccc3cnccc23)cc1)C(=O)N1CCN(c2ccccc2)CC1 | inactive | inactive
N#Cc1c(Cl)cccc1Oc1ccc([S+](=O)([O-])N2CCN([S+](=O)([O-])c3c(F)cccc3F)CC2)cc1 | inactive | inactive
Fc1cc(Nc2nc(-c3ccncc3)nc3ccccc23)ccc1-c1ccnc(C(F)(F)F)c1 | inactive | inactive
O=c1[nH]c(CCl)nc2sc3c(c12)CCCC3 | inactive | inactive
COc1ccc(NC(=O)c2ccc(-c3nc4ccccc4[nH]3)cc2)cc1OC | inactive | inactive
Cc1ccc(C(=O)Nc2ccc(N3CCCCC3)cc2)cc1 | inactive | inactive
O=C(NNC(=O)c1cc2ccccc2[nH]1)OCc1ccccc1 | inactive | inactive
O=C1CCCC2=C1C(c1[nH]ncc1Cl)NC(=NCCc1ccc(O)cc1)N2 (stereo not given) | inactive | inactive
Cc1ccc(S(=O)(=O)Nc2cccc3ccc(C)nc23)cc1 | inactive | inactive
O=C([C@@H](Cc1ccc(O[S+](=O)([O-])c2cccnc2)cc1)N[S+](=O)([O-])c1cccc2cccnc12)N1CCN(c2ccccc2)CC1 | inactive | inactive
Cc1cc(Nc2nc(-c3ccccc3)nc3ccccc23)n[nH]1 | inactive | inactive
Cc1cc(C)n2ncc(C(=O)NC(C)C)c2n1 | inactive | inactive
Cc1ccc(OCCn2c(CCNC(=O)CCc3ccccc3Br)nc3ccccc32)cc1 | inactive | inactive
Cc1cc2c(s1)c1cnn(Cc3ccccc3C)c(=O)c1n2C | inactive | inactive
O=C1c2ccccc2C(=O)N1c1cc(=O)c2ccccc2[nH]1 | inactive | inactive
OCc1ccc(-c2ccc3ncnc(NCc4ncc[nH]4)c3c2)o1 | inactive | inactive
CCCn1c(-c2ccc(F)cc2)nc2c(NC(C)CN(C)C)nc(C)nc21 (stereo not given) | inactive | inactive
CC(=O)Nc1sc2c(c1-c1cncnc1)CCNC2 | inactive | inactive
COC/C=C/c1cc(F)c(S(=O)(=O)N2CCN(S(=O)(=O)c3ccc4c(c3)OCCO4)CC2)cc1F | inactive | inactive
O=C(Nc1ccc(-c2nc3ccccc3[nH]2)cc1)c1ccc2ncccc2c1 | inactive | inactive
CN(Cc1cccs1)c1nc(-c2ccccc2C(F)(F)F)nc2ccccc12 | inactive | inactive
